The record followed here is PubChem BioAssay (EPA / NIEHS).

In general, AC50 refers to the concentration giving half of the maximal activity seen.

Active and inactive are the calls of the source. Rule for the calls: active = hit-call score of the fitted dose curve at least 0.9, where 1 is the maximum; inactive = score below 0.9.

Read-out in test [1]: Urokinase-type plasminogen activator receptor (uPAR), PLAUR (gene 5329)
As to the kind of experiment: BSK_CASM3C_uPAR: BioMAP Diversity Plus: CASM3C Assay for Urokinase-type plasminogen activator receptor (uPAR) Biomarker Activity (AID 2283054).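 Note: cell-surface uPAR protein level quantified by ELISA.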 As to conditions: primary human coronary artery smooth muscle cells; actives raise or lower the signal.

Read-out in test [2]: Vascular cell adhesion molecule 1 (VCAM1), VCAM1 (gene 7412)
In words: BSK_CASM3C_VCAM1: BioMAP Diversity Plus: CASM3C Assay for Vascular cell adhesion molecule 1 (VCAM1) Biomarker Activity (AID 2283055).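 Note: VCAM-1 protein level quantified by ELISA on the cells.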 As to conditions: primary human coronary artery smooth muscle cells; actives raise or lower the signal.

Read-out in test [3]: Epidermal growth factor receptor (EGFR), EGFR (gene 1956)
In words: BSK_hDFCGF_EGFR: BioMAP Diversity Plus: hDFCGF Assay for Epidermal growth factor receptor (EGFR) Biomarker Activity (AID 2283057). As to conditions: primary human foreskin fibroblasts; actives raise or lower the signal. The gist of the method: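 ELISA readout of EGFR on human dermal fibroblasts (primary foreskin cells), 24 h post-dosing; bidirectional curve fit vs DMSO baseline, gain or loss of signal scored.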

Read-out in test [4]: Interleukin-8 (IL8), CXCL8 (gene 3576)
In words: BSK_hDFCGF_IL8: BioMAP Diversity Plus: hDFCGF Assay for Interleukin-8 (IL8) Biomarker Activity (AID 2283058). The following applies: primary human foreskin fibroblasts; actives raise or lower the signal. The gist of the method: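 IL-8 levels read by ELISA at 24 hours after dosing human skin fibroblast cultures. Parallel SRB staining assessed overt cytotoxicity, and gain or loss of signal was fitted against DMSO control.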

Test [5] can be described thus: BSK_hDFCGF_Proliferation: Cell Proliferation Assessment in the BioMAP Diversity Plus: hDFCGF Assay (AID 2283059).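 Note: curves fitted for both rise and fall of signal versus DMSO baseline.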 As to conditions: primary human foreskin fibroblasts. Summed up: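 This proliferation readout used SRB total-protein staining of human foreskin fibroblasts […], normalized to DMSO with bidirectional curve fitting.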
Read-out in test [6]: Macrophage colony-stimulating factor (MCSF), CSF1 (gene 1435)
As to the kind of experiment: BSK_hDFCGF_MCSF: BioMAP Diversity Plus: hDFCGF Assay for Macrophage colony-stimulating factor (MCSF) Biomarker Activity (AID 2283060). The following applies: primary human foreskin fibroblasts; actives raise or lower the signal. Summed up:
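M-CSF levels read by ELISA at 24 h post-dosing in human skin fibroblasts. Parallel cultures stained with SRB assessed cytotoxicity at the same time point; response fitted in both directions against the DMSO baseline.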

Read-out in test [7]: TIMP metallopeptidase inhibitor 1 (TIMP1), TIMP1 (gene 7076)
As to the kind of experiment: BSK_hDFCGF_TIMP1: BioMAP Diversity Plus: hDFCGF Assay for TIMP metallopeptidase inhibitor 1 (TIMP1) Biomarker Activity (AID 2283062). The following applies: primary human foreskin fibroblasts; actives raise or lower the signal. Summed up: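 TIMP-1 measured by ELISA 24 h after chemical dosing of primary human skin fibroblasts, with gain or loss fitted relative to DMSO. Parallel SRB staining (560 nm) monitored overt cytotoxicity.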

Read-out in test [8]: Monokine induced gamma interferon (MIG), CXCL9 (gene 4283)
In words: BSK_hDFCGF_MIG: BioMAP Diversity Plus: hDFCGF Assay for Monokine induced gamma interferon (MIG) Biomarker Activity (AID 2283063). As to conditions: primary human foreskin fibroblasts; actives raise or lower the signal. Summed up:
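Human primary foreskin fibroblasts in the hDFCGF system, exposed to test chemical for 24 h; MIG measured by ELISA. Bidirectional curve fitting against DMSO negative control as activity baseline.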

Read-out in test [9]: Matrix Metallopeptidase 1 (MMP1), MMP1 (gene 4312)
In words: BSK_hDFCGF_MMP1: BioMAP Diversity Plus: hDFCGF Assay for Matrix Metallopeptidase 1 (MMP1) Biomarker Activity (AID 2283064). As to conditions: primary human foreskin fibroblasts; actives raise or lower the signal. Summed up:
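Human foreskin fibroblasts exposed to chemical for 24 h; MMP1 detected by ELISA, with DMSO as baseline for bidirectional fitting.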

Read-out in test [10]: Vascular cell adhesion molecule 1 (VCAM1), VCAM1 (gene 7412)
As to the kind of experiment: BSK_hDFCGF_VCAM1: BioMAP Diversity Plus: hDFCGF Assay for Vascular cell adhesion molecule 1 (VCAM1) Biomarker Activity (AID 2283065).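 For AC50: VCAM-1 protein level quantified by ELISA after 24 h chemical exposure.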 The following applies: primary human foreskin fibroblasts; actives raise or lower the signal. Summed up:
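ELISA readout of VCAM-1 on human dermal fibroblast primary cultures, 24 h after chemical exposure. Gain or loss of signal fitted in both directions against DMSO baseline.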

Read-out in test [11]: Plasminogen activator inhibitor-1 (PAI1), SERPINE1 (gene 5054)
As to the kind of experiment: BSK_hDFCGF_PAI1: BioMAP Diversity Plus: hDFCGF Assay for Plasminogen activator inhibitor-1 (PAI1) Biomarker Activity (AID 2283066). The following applies: primary human foreskin fibroblasts; actives raise or lower the signal. The gist of the method: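 ELISA readout of PAI-1 from primary human skin fibroblast cultures, 24 h after compound addition. Gain or loss of signal was fitted bidirectionally against DMSO baseline.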

Read-out in test [12]: Intercellular Adhesion Molecule 1 (ICAM1), ICAM1 (gene 3383)
In words: BSK_KF3CT_ICAM1: BioMAP Diversity Plus: KF3CT Assay for Intercellular Adhesion Molecule 1 (ICAM1) Biomarker Activity (AID 2283067). As to conditions: primary human keratinocytes with fibroblasts; actives raise or lower the signal. Summed up:
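Cell-surface ICAM-1 was measured by ELISA 24 h after dosing primary human skin keratinocytes co-cultured with fibroblasts. Parallel SRB staining tracked overt cytotoxicity. Gain or loss of signal was fitted relative to DMSO.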

Read-out in test [13]: Interferon-gamma inducible Protein 10 (IP10), CXCL10 (gene 3627)
In words: BSK_KF3CT_IP10: BioMAP Diversity Plus: KF3CT Assay for Interferon-gamma inducible Protein 10 (IP10) Biomarker Activity (AID 2283068). The following applies: primary human keratinocytes with fibroblasts; actives raise or lower the signal. Summed up: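 Signal is secreted/surface IP-10 by ELISA in a human primary skin co-culture of keratinocytes and foreskin fibroblasts, taken 24 h post-dosing; DMSO served as negative control.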

The nature of test [14]: BSK_KF3CT_SRB: Viability Assessment in the BioMAP Diversity Plus: KF3CT Assay (AID 2283069). The following applies: primary human keratinocytes with fibroblasts. Summed up: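 Overt cytotoxicity is assessed as total protein by sulforhodamine B staining in parallel human skin co-cultures at 24 h after dosing. DMSO serves as negative control and baseline.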
Read-out in test [15]: Interleukin-1 alpha (IL1a), IL1A (gene 3552)
As to the kind of experiment: BSK_KF3CT_IL1a: BioMAP Diversity Plus: KF3CT Assay for Interleukin-1 alpha (IL1a) Biomarker Activity (AID 2283070). As to conditions: primary human keratinocytes with fibroblasts; actives raise or lower the signal. The gist of the method:
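Readout is IL-1a level by ELISA, compared bidirectionally with DMSO as baseline. Cells: human keratinocytes co-cultured with foreskin fibroblasts, harvested 24 h post-dose.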

Read-out in test [16]: TIMP metallopeptidase inhibitor 2 (TIMP2), TIMP2 (gene 7077)
As to the kind of experiment: BSK_KF3CT_TIMP2: BioMAP Diversity Plus: KF3CT Assay for TIMP metallopeptidase inhibitor 2 (TIMP2) Biomarker Activity (AID 2283071). The following applies: primary human keratinocytes with fibroblasts; actives raise or lower the signal. The gist of the method: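 ELISA readout of TIMP-2 in keratinocyte plus foreskin fibroblast co-cultures (human skin primary cells), 24 h post-dose. Gain or loss of signal fitted relative to DMSO.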

Read-out in test [17]: Transforming growth factor beta 1 (TGFb1), TGFB1 (gene 7040)
In words: BSK_KF3CT_TGFb1: BioMAP Diversity Plus: KF3CT Assay for Transforming growth factor beta 1 (TGFb1) Biomarker Activity (AID 2283072). As to conditions: primary human keratinocytes with fibroblasts; actives raise or lower the signal. The gist of the method: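 Read-out: ELISA for TGF-b1 in keratinocyte/foreskin fibroblast human skin co-culture, 24 h after dosing; bidirectional curve fit vs DMSO baseline; gain or loss of signal scored.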

Read-out in test [18]: C-C motif chemokine 2 (Homo sapiens) (UniProt P13500)
As to the kind of experiment: BSK_KF3CT_MCP1: BioMAP Diversity Plus: KF3CT Assay for Monocyte Chemoattractant Protein 1 (MCP1/CCL2) Biomarker Activity (AID 2283073). The following applies: primary human keratinocytes with fibroblasts; actives raise or lower the signal. The gist of the method:
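ELISA read-out of MCP-1, 24 h post-dose, in primary human skin keratinocytes co-cultured with fibroblasts. Parallel SRB staining monitors cytotoxicity; changes fitted both directions relative to DMSO.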

Test [19] is described as follows: BSK_hDFCGF_SRB: Viability Assessment in the BioMAP Diversity Plus: hDFCGF Assay (AID 2283061).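 Note: cells exposed to compound for 24 h before the read.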 As to conditions: primary human foreskin fibroblasts. The gist of the method: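 Viability was read as total protein: after 10% TCA fixation, wells were stained with 0.1% sulforhodamine B and read at 560 nm. Primary human foreskin fibroblasts were dosed for 24 h, with bidirectional fitting versus DMSO.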

As for `O=S(=O)(c1ccc(Cl)cc1)c1ccc(Cl)cc1`, the result in test [1], in test [2], in test [3], in [4], in test [5] and in test [6] was inactive. For the same molecule, the result in [7], in test [8], in [9], in test [11], in [12] and in test [13] was inactive. The outcome in test [14], in test [15], in [16], in test [17] and in test [18] was inactive. The AC50 in test [10] was 5.32 µM (active).

For the molecule `CC(C)(C)c1cc(O)ccc1O`, the outcome in test [1] was inactive. Also, the half-maximal activity concentration (AC50) is 23.7 µM (active) in test [2]; 5.78 µM (active) in test [3]; 0.472 µM (active) in test [5]; 5.23 µM (active) in [6]; 4.45 µM (active) in test [7]; 4.42 µM (active) in test [8]. For the same molecule, the AC50 in [9] was 6.21 µM (active); in test [10] it was 3.31 µM (active); in test [11], 5.24 µM (active); in test [12], 30.8 µM (active); in test [13] it was 30.1 µM (active); in test [14] it was 29.9 µM (active). The AC50 in test [15] is 28.3 µM (active); in test [16], 20 µM (active); in test [17], 20 µM (active); in [18], 36 µM (active).

Turning to `O=C(O)C(F)(F)C(F)(F)C(F)(F)C(F)(F)C(F)(F)C(F)(F)F`, the outcome in test [1], in [2], in [3], in test [4], in [5] and in test [6] was inactive. For the same molecule, the outcome in [7], in test [8], in [9], in test [10], in test [11] and in test [12] was inactive. Besides, the outcome in test [13], in test [14], in test [15], in [16], in test [17] and in test [18] was inactive.

As to `CCOP(=S)(OCC)SCCS(=O)(=O)CC`, the result in test [1], in test [2], in test [3], in test [5], in test [6] and in [19] was inactive. For the same molecule, the outcome in [7], in test [8], in test [9], in [10], in test [11] and in [12] was inactive. In addition, the outcome in test [13], in test [14], in test [15], in test [16], in [17] and in test [18] was inactive.

As to `COP(=S)(OC)Oc1ccc(Sc2ccc(OP(=S)(OC)OC)cc2)cc1`, the outcome in test [1], in test [2], in test [3], in [6], in [7] and in [8] was inactive. The result in test [9], in test [10], in test [12], in test [14], in [15] and in [16] was inactive. Moreover, the outcome in test [17] and in [18] was inactive. In addition, the values for the concentration at half-maximal activity (AC50) in test [5], in test [11] and in test [13] were 20 µM (active), 0.382 µM (active) and 20 µM (active), respectively.

For `Nc1cccc2ccccc12`, the outcome in test [1], in test [2], in test [3], in test [8], in [12] and in test [13] was inactive. Moreover, the outcome in test [14], in [15], in [16] and in test [17] was inactive. For the same molecule, the AC50 in test [5] is 13.6 µM (active); in test [6] it was 20 µM (active); in test [19], 32 µM (active); in test [7], 27.7 µM (active); in test [9] it was 33.1 µM (active); in [10], 25.9 µM (active). Further, in test [11], the AC50 is 20 µM (active).
